Most compounds without a hit are left out; they make up all but 2.3% or so of the library.
M1 ag parental = M1 agonist counterscreen hit in parental CHO-K1 cells | Fluo-8 calcium fluorescence; scaled to maximal ATP response, vehicle zero | activation, % at 3 µM | hit rate 0.48% among 360,000 | AID 602248; in the data active = activation above about 15%;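 also: untransfected CHO-K1 host cells lacking M1 receptor as counterscreen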
M1 PAM parental = M1 PAM counterscreen hit in parental CHO-K1 cells; ATP EC20, Fluo-8 calcium fluorescence; 0% at ATP EC20, 100% at ATP max; AID 602247; hit rate 0.02% among 360,000; activation, % at 3 µM;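 active = activation above the run cutoff, the mean activation of all test compounds plus 3 SD, cut at about 40% in these data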;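 also: peak over basal fluorescence ratio in a 140 s read after ATP addition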
CHO-K1 Ca antag = nonselective inhibitor or artifact in parental CHO-K1 cells. ATP-induced calcium, Fluo-8 fluorescence. inhibition, % at 3 µM. hit rate 0.6% among 360,000. AID 602250;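 active = inhibition above a per-plate cutoff, the plate's mean sample inhibition plus 3 SD, cut at about 24% in these data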;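 also: 0% = DMSO plus EC80 ATP and 100% = DMSO alone without ATP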
CHRM1 antagonist = human CHRM1 antagonism; P11229; CHO-K1 hM1, Fluo-8 calcium fluorescence, ACh EC80 antagonist; inhibition, % at 3 µM; hit rate 1.3% among 360,000; AID 588852;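 active = percent inhibition above its own plate's cutoff, namely the mean of that plate's compound wells plus 3 SD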;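 also: peak over basal fluorescence ratio during 140 s after agonist addition; 0% = ACh EC80 plus DMSO and 100% = DMSO alone without agonist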
Target sequence (P11229 whole entry, looked up): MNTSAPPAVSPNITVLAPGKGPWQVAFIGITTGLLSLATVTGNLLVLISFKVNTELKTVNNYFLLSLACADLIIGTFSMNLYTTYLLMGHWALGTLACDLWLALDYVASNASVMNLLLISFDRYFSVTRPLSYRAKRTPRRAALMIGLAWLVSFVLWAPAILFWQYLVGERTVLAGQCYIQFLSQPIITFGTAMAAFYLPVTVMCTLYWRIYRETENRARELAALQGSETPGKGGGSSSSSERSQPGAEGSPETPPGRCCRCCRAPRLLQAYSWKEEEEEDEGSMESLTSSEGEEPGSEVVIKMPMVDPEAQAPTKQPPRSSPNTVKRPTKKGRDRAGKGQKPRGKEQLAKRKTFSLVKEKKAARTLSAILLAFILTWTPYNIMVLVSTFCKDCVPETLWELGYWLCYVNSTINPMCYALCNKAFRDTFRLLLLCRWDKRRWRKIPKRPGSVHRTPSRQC
CHRM1 agonist = agonists of human M1 muscarinic receptor. CHO-K1 hM1, Fluo-8 calcium fluorescence, agonist mode; 0% DMSO, 100% acetylcholine EC100. activation, % at 3 µM. hit rate 0.33% among 360,000. AID 588814;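 active = activation above the run's mean compound activation plus 3 SD, cut at about 16% in these data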;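 also: peak over basal fluorescence ratio within a 140 s kinetic read after compound addition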
CHRM1 PAM = potentiates human M1 receptor response to acetylcholine | CHO-K1 hM1, Fluo-8 calcium fluorescence, ACh EC20; 0% = ACh EC20, 100% = maximal ACh | hit rate 0.088% among 360,000 | activation, % at 3 µM; in the data active = activation above about 19%, passing the limit was not always enough
The depositor's hits bear a star.

SMILES	M1 ag parental	M1 PAM parental	CHO-K1 Ca antag	CHRM1 antagonist	CHRM1 agonist	CHRM1 PAM
O=C(NNC(=S)NC(=O)c1ccco1)c1ccc(F)cc1	24*	20	1	-2	4	9
Cc1cccc(NC(=O)COC(=O)CSc2ccccc2)c1C	0	9	-1	-2	-2	1
CCOC(=O)N1CCC(NCCNC(=O)c2ccccc2Cl)CC1	0	-7	10	38*	43*	-16
O=C(Nc1ccc(Cl)c(S(=O)(=O)N2CCOCC2)c1)c1ccc(OCC2CCCO2)cc1 (centres undefined)	11	-17	24*	36*	0	-30
Cc1ccc(S(=O)(=O)N2CCC(C(=O)N3CCC[C@H]3C(=O)NC3CCS(=O)(=O)C3)CC2)cc1 (some centres undefined)	2	15	0	54*	-2	-17
COc1ccccc1/C=C/CN1CCCC(CO)(CCc2ccccc2)C1 (centres undefined)	1	12	0	19	-8	-18
CCOC(=O)C1=CCN(S(=O)(=O)c2ccc(C)cc2)C1c1ccc(Cl)cc1 (centres undefined)	1	14	12	-7	-5	-8
Cc1c(Br)c([N+](=O)[O-])nn1CCCC(=O)Nc1c(C)n(C)n(-c2ccccc2)c1=O	0	-17	6	82*	-8	-24
CC(=O)NN1C(=O)/C(=C\c2ccc(Br)o2)SC1=S	1	5	7	7	-3	-6
CCCNC(=O)COc1coc(CN2CCN(c3ccc(F)cc3)CC2)cc1=O	1	11	-17	-3	-3	2
COc1cccc(-c2ccc(NC(=O)C3CCCN(Cc4ccco4)C3)cc2)c1 (centres undefined)	2	9	-7	-2	-3	3
CNC(=O)c1ccc(NC(=O)C2CCN(S(=O)(=O)c3cccc(C(F)(F)F)c3)CC2)cc1	0	-19	13	30*	-3	-13
CC(C)C(=O)N1CCN(c2ccc(NC(=O)COc3ccccc3[N+](=O)[O-])cc2)CC1	13	-19	40*	37*	4	-26
O=C1c2ccc(Oc3ccc([N+](=O)[O-])cc3)cc2C(=O)N1CCO	17*	14	-8	-9	-3	11
CSc1nc2c(c(=O)[nH]1)C(c1ccc(Br)cc1)CC(=O)N2 (centres undefined)	16*	6	8	-5	-3	13
CCOC(=O)C1CCN(S(=O)(=O)c2c(Cl)ccc3nonc23)CC1	0	-9	5	11	-4	-4
NS(=O)(=O)c1ccc(CCNC(=O)c2ccc3c(c2)N(Cc2ccccc2)CCS3)cc1	6	5	-2	37*	0	-14
CCC1CCCCN1S(=O)(=O)c1ccc(S(=O)(=O)N(Cc2cccs2)C2CC2)cc1 (centres undefined)	2	5	-10	63*	-10	-36
Cc1ccc(S(=O)(=O)N2CCN(C(=O)N(c3ccccc3)c3ccccc3)CC2)cc1	0	0	-6	5	-4	-2
CC1=NOC(=O)/C1=C\c1ccc(-c2ccc(Br)cc2)o1	7	8	11	34*	5	-1
CCN1CCN(c2ccc(NC(=O)c3ccc(OC)c(S(=O)(=O)N4CCCC4)c3)cc2)CC1	0	-12	3	13	-9	-9
CCCCN(C(=O)CC1CCCC1)c1c(N)n(CCCC)c(=O)[nH]c1=O	0	-20	-4	-12	-3	6
CC(=O)Nc1c2c(nn1-c1ccc(Cl)cc1)CSC2	0	-7	3	-17	-3	11
CCCN(Cc1ccc(N(CC)CC)cc1)CC1CC1	0	-9	3	52*	-15	-32
Cn1c(/C=C/N2CCOCC2)c(C(=O)c2ccc(Br)cc2)c(=O)n(C)c1=O	0	2	5	1	-1	1
SMILES	M1 ag parental	M1 PAM parental	CHO-K1 Ca antag	CHRM1 antagonist	CHRM1 agonist	CHRM1 PAM
CC(=O)c1ccc(-n2cc(-c3ccc(C(C)(C)C)cc3)[n+]3c2SCCC3)cc1	0	12	-2	39*	-14	-32
CCn1cc(CN2CCCC(C(=O)Nc3cccc(-c4cc5ccccc5[nH]4)c3)C2)cn1 (centres undefined)	1	-14	10	-11	-6	8
CCOc1ccccc1OCCCC(=O)N1CCN(S(=O)(=O)c2cc(F)ccc2F)CC1	0	-18	28*	12	-4	-2
COc1cc(C(=O)N2Cc3cc4ccccc4nc3C2C)cc(OC)c1OC (centres undefined)	3	7	-11	-13	1	2
CS(=O)(=O)Nc1ccc(-c2cccc3nccn23)cc1	0	0	6	24*	-2	-12
CN1C(=S)SC(C)(NO)C1(C)C (centres undefined)	0	12	-21	-21	5	26*
Cc1ccc(Cl)cc1NC(=S)NCCCSC1CCCCC1	5	-3	7	37*	-4	-15
Cc1ccc2cc(CN(Cc3cccs3)Cc3nnnn3CC3CCCO3)c(=O)[nH]c2c1 (centres undefined)	3	22	-22	-2	-4	4
CC1(C)C2CCC(C2)C1(C)NC(=O)CN1CCN(Cc2ccccc2)CC1 (centres undefined)	1	25	-5	9	-8	-12
Cc1noc(C)c1COc1ccccc1C(=O)N(C)CC(=O)Nc1ccc(F)cc1	0	-18	5	-4	1	5
Cc1cc(/C=C2/NC(=O)NC2=O)c(C)n1-c1ccccn1	0	15	11	-1	-3	8
CN(C)c1cc[n+](CC(=O)Nc2ccc(OC(F)F)cc2)cc1	0	-11	-1	18	-8	-7
c1ccc(Cc2noc(CN3CCN(C4CCc5ccccc5C4)CC3)n2)cc1 (centres undefined)	2	3	-14	88*	-8	-27
CCN1CCN(C(=O)C2CCC(=O)N(CCCN3CCCC3=O)C2)CC1 (centres undefined)	1	13	-18	0	-4	1
O=C1c2cccc3c(O)ccc(c23)C(=O)N1Cc1ccccc1	149*	-10	60*	70*	262*	-28
O=C(CN1CCCCC1)N1c2ccccc2CCc2ccccc21	0	10	-1	93*	-4	-21
Cc1ccc(-c2cc(-c3ccccc3)[nH]c(=S)c2C#N)cc1	0	8	0	-6	-2	5
Cc1ccc([N+](=O)[O-])c(OCCN2CCc3ccccc3C2)c1	0	-8	-4	1	-9	1
Cc1nn(-c2ccccc2)c2sc(-c3n[nH]c(=S)o3)cc12	-1	-7	25*	3	-3	8
Cn1cc(CN2CCC(n3nccc3NC(=O)C3CCCC3)CC2)cn1	1	10	-10	-3	-3	0
CC(C(=O)Nc1nc(-c2ccc(F)c(F)c2)cs1)N1C(=O)C2CC=CCC2C1=O (centres undefined)	13	-1	0	31*	-1	-17
O=C(Nc1ccn(CCCNCc2ccccn2)c(=O)n1)OCc1ccccc1	0	20	-11	-9	-10	1
